PubChem BioAssay (EPA / NIEHS)
Calls of active or inactive are those of the source. How the source made its calls: active means hit-call score of the fitted dose curve at least 0.9, where 1 is the maximum; inactive means score below 0.9.

Read-out: Cytochrome P450 (CYP2B6), CYP2B6 (gene 1555)
Assay: LTEA_HepaRG_CYP2B6: Life Technologies and Expression Analysis (LTEA) Assay for Cytochrome P450 (CYP2B6) using HepaRG (AID 2283481)
Conditions: mRNA level, 48 h; actives raise or lower the signal
Procedure: LTEA_HepaRG is a cell based, multiplexed-readout assay that uses HepaRG, a human liver cell line, with measurements taken at 48 hours after chemical dosing on a 96-well plate.LTEA_HepaRG_CYP2B6 is one of 102 assay component(s) measured in the LTEA HepaRG cell culture assay. It is a marker of NR mediated metabolism.Data from the assay component LTEA_HepaRG_CYP2B6 was analyzed into 1 endpoint. This assay endpoint, LTEA_HepaRG_CYP2B6, was analyzed with bidirectional fitting relative to DMSO as the negative control and baseline of activity. Using a type of inducible reporter, measures of mRNA induction for gain or loss-of-signal activity can be used to understand regulation of transcription factor activity. To generalize the intended target to other relatable targets, this assay endpoint is annotated to the cyp intended target family, where the subfamily is xenobiotic metabolism.
A total of 1060 chemcials from the ToxCast library were tested in eight-point concentration-response experiments. Cell culture and cytotoxicity assays were conducted at Thermo Fisher Scientific's Custom Services facility (Madison, WI). A single lot of human HepaRG cells (Thermo Fisher Scientific, Frederick, MD) was used for the cell culture experiments. 96-well format collagen type I coated plates of human HepaRG cells were prepared using established methods. Briefly, cryopreserved HepaRG cells were thawed, plated at a density of approximately 100,000 cells/well in HepaRG Thaw, Plate, and General Purpose media (HPRG770, Thermo Fisher Scientific), and incubated for 48 hours. 0.5% DMSO was selected as vehicle control to balance the requisite need of DMSO in HepaRG cultures to maintain differentiation (for example, baseline metabolism, proportions of hepatocytes vs. cholangiocytes), while enabling further hepatic receptor pathway activation (for example, PXR and CAR) in response to chemical exposure. 48 hours after plating, the culture medium was replaced with HepaRG Serum-Free Incudtion Media. Cells were exposed to each test chemical in duplicate and maintained in CO2 incubators for another 48 hours. Chemical plates were thawed to room temperature and 200x concentrations of treatment groups were prepared. 8-point conentration-reponse curves were made with the highest exposure at 100 uM, followed by half-log dilutions, all in 0.5% DMSO. Each test plate contained variouse controls, induction positive controls (1mM phenobarbital), cytotoxicity positive controls ([…] aflatoxin B1), vehicle controls (0.5% DMSO), and total lysis controls (0.5% DMSO). Cell morphology images were taken using an Essen IncuCyte FLR automated microscope, with six 96-well plates imaged in about 24 minutes. Images were captured and exported and JPEG files. Spent culture media was transfered to black-well plates for the LDH assay, and remaining media was sorted at -80 C for later use. Cells were treated with RLT buffer and frozen until shipped for gene expression analysis. Total RNA was isolated from the cell suspension in 75 uL of Buffer RLT (Qiagen, Germantown, MD 20874) by Quintiles/Expression Analysis (Durham, NC) using a custom isolation procedure. Total RNA from each plate well was transferred to a preamplification plate. Fluidigm's 96.96 Dynamic ArrayTM (Fluidigm, Amsterdam, the Netherlands) technology was used for gene expression analyses by quantitative reverse transcription polymerase chain reaction (qRT-PCR, performed by Quintiles/Expression Analysis, Durham, NC)89. Standard TaqManTM Assays (Applied Biosystems/ThermoFisher Scientific, Foster City, CA) were used to assess the expression of 93 genes selected based on their selectivity and sensitivity to important hepatic receptors known to be modulated by environmental chemicals; importance in human hepatocyte functionality; and hepatotoxicity. […]

**Q.** With `CC(C)(C)C(=O)C(Oc1ccc(Cl)cc1)n1cncn1` (stereo not given) as the compound, how does the AC50 read?
**A.** Its AC50 is 5.18 µM (active).

**Q.** With `CN/C(=N\[N+](=O)[O-])NCc1cnc(Cl)s1` as the compound, how does the AC50 read?
**A.** The AC50 was 30.8 µM (active).

**Q.** With `Cc1cnc(C2=NC(C)(C(C)C)C(=O)N2)c(C(=O)O)c1` (stereo not given) as the compound, how does the outcome read?
**A.** Its outcome is “inactive”.

**Q.** With `COCc1cnc(C2=NC(C)(C(C)C)C(=O)N2)c(C(=O)O)c1` (stereo not given) as the compound, how does the outcome read?
**A.** The outcome was “inactive”.

**Q.** How did the AC50 turn out when `OC(c1ccc(Cl)cc1)(c1ccc(Cl)cc1)C(Cl)(Cl)Cl` was run?
**A.** Its AC50 is 11.8 µM (active).

**Q.** With `CC1(C)CCC(=Cc2ccc(Cl)cc2)C1(O)Cn1cncn1` (stereo not given) as the compound, how does the AC50 read?
**A.** The AC50 was 2.72 µM (active).

**Q.** For `COP(=O)(OC)O/C(C)=C/C(=O)N(C)C`, which outcome is on record?
**A.** Its outcome is “inactive”.

**Q.** For `CNC(=O)N(C)c1nnc(C(C)(C)C)s1`, which AC50 is on record?
**A.** The AC50 was 31.6 µM (active).

**Q.** How did the outcome turn out when `O=c1n(Cl)c(=O)n(Cl)c(=O)n1Cl` was run?
**A.** The outcome was “inactive”.

**Q.** How did the AC50 turn out when `CCCCC(C#N)(Cn1cncn1)c1ccc(Cl)cc1` (stereo not given) was run?
**A.** The AC50 was 3.06 µM (active).

**Q.** With `COC(=O)NS(=O)(=O)c1ccc(N)cc1` as the compound, how does the outcome read?
**A.** The outcome was “inactive”.

**Q.** How did the outcome turn out when `CN=C=S` was run?
**A.** Its outcome is “inactive”.

**Q.** With `COC(=O)N(C(=O)N1CO[C@@]2(C(=O)OC)Cc3cc(Cl)ccc3C2=N1)c1ccc(OC(F)(F)F)cc1` as the compound, how does the AC50 read?
**A.** Its AC50 is 0.89 µM (active).

**Q.** How did the AC50 turn out when `CCC(C)n1c(=O)[nH]c(C)c(Br)c1=O` (stereo not given) was run?
**A.** Its AC50 is 1.19 µM (active).

**Q.** With `CC(C)Nc1nc(Cl)nc(NC(C)C)n1` as the compound, how does the AC50 read?
**A.** Its AC50 is 2.93 µM (active).

**Q.** How did the AC50 turn out when `COC(=O)c1c(C(F)F)nc(C(F)(F)F)c(C2=NCCS2)c1CC(C)C` was run?
**A.** The AC50 was 19.7 µM (active).

**Q.** For `Cc1nc(N(C)C)nc(OC(=O)N(C)C)c1C`, which AC50 is on record?
**A.** Its AC50 is 8.42 µM (active).

**Q.** How did the AC50 turn out when `CCCN(CC)CC1COC2(CCC(C(C)(C)C)CC2)O1` (stereo not given) was run?
**A.** Its AC50 is 50 µM (active).

**Q.** How did the AC50 turn out when `CCCCC(O)(Cn1cncn1)c1ccc(Cl)cc1Cl` (stereo not given) was run?
**A.** The AC50 was 80.1 µM (active).

**Q.** Which AC50 does the source give for `CC1(C)CON(Cc2ccccc2Cl)C1=O` here?
**A.** Its AC50 is 2.45 µM (active).

**Q.** For `N#CN=C1SCCN1Cc1ccc(Cl)nc1`, which AC50 is on record?
**A.** The AC50 was 28.6 µM (active).

**Q.** With `CCOP(=S)(OCC)Oc1nc(Cl)n(C(C)C)n1` as the compound, how does the AC50 read?
**A.** The AC50 was 1.78 µM (active).

**Q.** How did the AC50 turn out when `CCN(CC)c1nc(C)cc(OP(=S)(OC)OC)n1` was run?
**A.** The AC50 was 2.79 µM (active).

**Q.** Which outcome does the source give for `Nc1c(Cl)c(Cl)nc(C(=O)O)c1Cl` here?
**A.** The outcome was “inactive”.

**Q.** With `CCOC(=O)C(C)OC(=O)c1cc(Oc2ccc(C(F)(F)F)cc2Cl)ccc1[N+](=O)[O-]` (stereo not given) as the compound, how does the AC50 read?
**A.** The AC50 was 11.5 µM (active).

**Q.** With `CO/N=C(/C1=NOCCO1)c1ccccc1Oc1ncnc(Oc2ccccc2Cl)c1F` as the compound, how does the AC50 read?
**A.** Its AC50 is 21.1 µM (active).

**Q.** Which AC50 does the source give for `Clc1nc(Cl)nc(Nc2ccccc2Cl)n1` here?
**A.** The AC50 was 34.8 µM (active).

**Q.** Which AC50 does the source give for `CCOc1nc(C(Cl)(Cl)Cl)ns1` here?
**A.** Its AC50 is 1.28 µM (active).

**Q.** `CC(C)N1C(=O)N(c2ccccc2)CSC1=NC(C)(C)C` was tested. Which AC50 did it give?
**A.** Its AC50 is 89.3 µM (active).

**Q.** Which AC50 does the source give for `COCC(C)N(C(=O)CCl)c1c(C)csc1C` (stereo not given) here?
**A.** The AC50 was 2.05 µM (active).

**Q.** For `COP(=S)(OC)SCn1nnc2ccccc2c1=O`, which AC50 is on record?
**A.** Its AC50 is 6.27 µM (active).

**Q.** How did the AC50 turn out when `Cc1ccc(N=CN(C)C=Nc2ccc(C)cc2C)c(C)c1` was run?
**A.** Its AC50 is 30.3 µM (active).

**Q.** With `N#Cc1c[nH]cc1-c1cccc2c1OC(F)(F)O2` as the compound, how does the AC50 read?
**A.** Its AC50 is 32 µM (active).

**Q.** `CCN(CC)C(=O)C(C)Oc1cccc2ccccc12` (stereo not given) was tested. Which AC50 did it give?
**A.** The AC50 was 12 µM (active).

**Q.** For `CCOc1nc(F)cc2nc(S(=O)(=O)Nc3c(Cl)cccc3Cl)nn12`, which AC50 is on record?
**A.** The AC50 was 13.2 µM (active).

**Q.** `CC(C)Oc1cccc(NC(=O)c2ccccc2C(F)(F)F)c1` was tested. Which AC50 did it give?
**A.** Its AC50 is 33 µM (active).

**Q.** For `O=C(O)c1c(Cl)ccc2cc(Cl)cnc12`, which outcome is on record?
**A.** Its outcome is “inactive”.

**Q.** For `CCSC(=O)N1CCCCCC1`, which AC50 is on record?
**A.** The AC50 was 2.93 µM (active).

**Q.** `O=P(O)(O)CCCl` was tested. Which outcome did it give?
**A.** Its outcome is “inactive”.

**Q.** With `Nc1cnn(-c2ccccc2)c(=O)c1Cl` as the compound, how does the AC50 read?
**A.** The AC50 was 17.1 µM (active).
